This note sets out measurements from PubChem BioAssay (Tox21).

Records with an inconclusive call do not appear. A number with no mark means an inactive call. The source made the active and inactive calls. The call rests on the fitted dose curve; in most records, active means well fitted cell-killing curve with a large enough effect in the repeat runs; inconclusive means weak or mixed curves, or effect the other way; inactive means no such curve, though single readings can be large or run the other way.
On the % scale 0 is the no-effect control and ±100 the full control effect; potency means the concentration at half of the fitted maximal effect.

A short description of the assay: qHTS assay to identify small molecule agonists of the farnesoid-X-receptor (FXR) signaling pathway - cell viability counter screen (AID 743218). Further: nearly all actives have a fitted effect of over 45% in size. To be noted: FXR-bla HEK293T viability, CellTiter-Glo luminescence, 16 h; series mostly up to 62.6 µM; viability change, negative = cytotoxic: at the top concentration. The text has this: U.S. Tox21 Program National Center for Advancing Translational Sciences [NCATS] NIH Chemical Genomics Center [NCGC] U.S. Environmental Protection Agency [EPA] National Institutes of Environmental Health Sciences [NIEHS] National Toxicology Program [NTP] U.S. Food and Drug Administration [FDA] Tox21 Assay Overview: The farnesoid-X-receptor (FXR), a nuclear hormone receptor, is highly expressed in liver, intestine, kidney and adrenal cortex. Natural ligands of FXR are the bile acids (Cholic acid, Chenodeoxy cholic acid etc). FXR is an important regulator of diverse metabolic pathways, including the bile acid homeostasis, lipid and glucose metabolisms. FXR regulates the expression of target genes by binding either as a monomer or as a heterodimer with the retinoid X receptor (RXR). Numerous studies have reported that FXR exerts protective function during cholestasis, diabetes, liver regeneration, and cancer. To identify compounds that activate FXR signaling, GeneBLAzer FXR-UAS-bla HEK 293T cell line (Invitrogen, Carlsbad, CA) containing a beta-lactamase reporter gene under the control of a UAS response element was used to screen the Tox21 10K compound library. The cytotoxicity of the Tox21 compound library against the FXR-bla cell line was tested in parallel by measuring the cell viability using CellTiter-Glo assay in the same wells.
Tox21 Assay Protocol Summary: FXR-bla cells were dispensed at 5000 cells/5uL/well in 1536-well black wall/clear bottom plates using a Multidrop Combi (Thermo Fisher Scientific, Waltham, MA) dispenser. After the assay plates were incubated at 37 C and 5% CO2 for 5 h, 23 nL of compounds dissolved in DMSO, positive controls or DMSO only was transferred to the assay plate by a Pintool station (Kalypsys, San Diego, CA). The assay plates were incubated at 37C for 16 h. After 1 uL of LiveBLAzerTM B/G FRET substrate was added using a Bioraptr Flying Reagent Dispenser (FRD) workstation (Beckman Coulter, Indianapolis, IN), the plates were incubated at room temperature for 2 h, and fluorescence intensity was measured by an Envision plate reader (PerkinElmer, Shelton, CT). For cell viability readout that measures cytotoxicity, 4uL/well of CellTiter-Glo reagent was added into the assay plates using a Bioraptr FRD. After 30 min incubation at room temperature, the luminescence intensity in the plates was measured using a ViewLux plate reader (PerkinElmer).
(In qHTS, concentration-response curves come from the screen itself.)
Turning to `CN[C@H]1CC[C@@H](c2ccc(Cl)c(Cl)c2)c2ccc(S(N)(=O)=O)cc21`, the Potency is 13.8 µM (active).

For `NCc1cccc(C2CCN(C(=O)c3ccc(C#Cc4ccccc4F)o3)CC2)c1`, the Potency was 34.7 µM (active).

Turning to `CN1CC[C@H](c2c(O)cc(O)c3c(=O)cc(-c4ccccc4Cl)oc23)[C@H](O)C1`, the “viability change, negative = cytotoxic” value was 4.84%.

`O=C(Nc1ccccc1)c1cc(Cl)ccc1O`: the Potency was 38.9 µM (active).

Turning to `COc1c(Br)cc(Br)c(C)c1Br`, the “viability change, negative = cytotoxic” value was 1.01%.

In the case of `Cc1cc(Br)ccc1NC(=O)CCl`, the Potency is 24.5 µM (active).

On to `CN1CCN(c2ccccc2/C=C2\SCCN(c3ccc(Cl)c(Cl)c3)C2=O)CC1`, for which the Potency is 43.6 µM (active).

For `c1ccc2cc3c4ccccc4c4ccccc4c3cc2c1`, the “viability change, negative = cytotoxic” value is -3.32% [at 81.1 µM].

As to `CC(O)(c1ccc(Cl)cc1)c1ccc(Cl)cc1`, the “viability change, negative = cytotoxic” value is -0.299%.

For `O=C1CCCCCCCCCCCCCC1`, the “viability change, negative = cytotoxic” value is -8.51%.

For the compound `CCCCCN=C(N)N/N=C/c1c[nH]c2ccc(OC)cc12`, the Potency is 13.3 µM (active).

With `CCCCCCCCCCCCCCCCC(C(=O)O)C(O)(CC(=O)O)C(=O)O` (configuration not stated), the Potency was 18.8 µM (active).

For `Clc1nc(C(Cl)(Cl)Cl)c(Cl)c(Cl)c1Cl`, the “viability change, negative = cytotoxic” value is -19.6%.

Consider `COc1cc(/C=C/C(=O)CC(=O)/C=C/c2ccc(O)c(OC)c2)ccc1O`, for which the Potency is 24.7 µM (active).

For `O=C1CCC/C=C\CCCCCCCCCC1`, the “viability change, negative = cytotoxic” value is -0.371%.

As to `CCC(C)(C)c1ccc(CC(C)CN2C[C@@H](C)O[C@@H](C)C2)cc1` (some centres not stated), the “viability change, negative = cytotoxic” value was -13.3%.

For the compound `CN1CCN(CCCN2c3ccccc3Sc3ccc(Cl)cc32)CC1`, the Potency is 26.6 µM (active).

Regarding `CN(C[C@@H](CC[N+]12CCC(C3CCCCC3)(CC1)CC2)c1ccc(Cl)c(Cl)c1)C(=O)c1cc(C(F)(F)F)cc(C(F)(F)F)c1`, the Potency was 54.9 µM (active).

As for `CN(C)CCOc1ccc(/C(=C(/CCCl)c2ccccc2)c2ccccc2)cc1`, the Potency is 20.5 µM (active).

For the compound `Oc1ccc(Cl)cc1C1CCCC1`, the “viability change, negative = cytotoxic” value was -14.6%.

Turning to `CCSCC`, the “viability change, negative = cytotoxic” value was -1.46% [at 81.1 µM].

As to `CCCCCCCC/C=C\CCCCCCCC(=O)N(CCO)CCO`, the Potency was 54.7 µM (active).

For `O=[N+]([O-])c1ccc(O)c2ncccc12`, the “viability change, negative = cytotoxic” value is -13.6%.

`Cc1cc(F)ccc1-c1cc(N2CC[C@@H](O)[C@H]2CO)ncc1N(C)C(=O)C(C)(C)c1cc(C(F)(F)F)cc(C(F)(F)F)c1`: the Potency was 13.6 µM (active).

As for `COc1cc([C@@H]2c3cc4c(cc3[C@@H](O[C@@H]3O[C@@H]5CO[C@@H](C)O[C@H]5[C@H](O)[C@H]3O)[C@H]3COC(=O)[C@H]23)OCO4)cc(OC)c1O`, the “viability change, negative = cytotoxic” value was -11.8%.

Regarding `N#Cc1nc(Cl)c(Cl)c(Cl)c1Cl`, the Potency is 13.8 µM (active).

On to `CC(C)c1ccc2sc3ccccc3c(=O)c2c1`, for which the “viability change, negative = cytotoxic” value is -1.67%.

As to `O=C(CCN1CCC(c2ccccc2)C1)c1ccc2c(c1)OCCO2` (configuration not stated), the “viability change, negative = cytotoxic” value is 5.25%.

As for `C=C1C(CCl)(CCl)C2(Cl)C(Cl)C(Cl)C1(Cl)C2(Cl)Cl` (configuration not stated), the Potency is 48.4 µM (active).

For `S=C1NC=NC2N=CNC12` (configuration not stated), the Potency is 11 µM (active).

On to `O=C(CCCCCCCCc1cccnc1)N1CCC(C=C(c2ccccc2)c2ccccc2)CC1`, for which the Potency was 24.5 µM (active).

For the compound `CN1CCN(CCCN2c3ccccc3Sc3ccc(C(F)(F)F)cc32)CC1`, the Potency is 26.6 µM (active).

Take `O=C(N[C@H](CO)[C@H](O)c1ccc([N+](=O)[O-])cc1)C(Cl)Cl`: the “viability change, negative = cytotoxic” value is 25.9% [at 81.1 µM].

`CCCCCCCCCCCCCCCCCCNC(=O)OC1CCN(C(=O)OC[C@H](COC(=O)N(Cc2cccc[n+]2CC)C(=O)c2ccccc2OC)OC)CC1`: the Potency is 26.6 µM (active).

Consider `SC1CCCCC1`, for which the “viability change, negative = cytotoxic” value is 19.2% [at 81.1 µM].

Take `CC(Cc1ccc(O)c(O)c1)C(C)Cc1ccc(O)c(O)c1` (configuration not stated): the “viability change, negative = cytotoxic” value was -23%.

As for `CCCCCCCCCC[N+](C)(CCCCCCCCCC)CCC[Si](OC)(OC)OC`, the Potency is 8.71 µM (active).
